Screening data (PubChem BioAssay)
Pf growth 48h: Primary qHTS for delayed death inhibitors of the malarial parasite plastid, 48 hour incubation; 5.9% of 310,000 active; Potency, µM (doses to about 28.7 µM), without a hit: top-dose activity change, negative = inhibition, most hits filed as inhibitors; P. falciparum luciferase growth in erythrocytes, 48 h; note: potency is the fitted concentration of half-maximal effect
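In quantitative HTS format, infected erythrocytes bearing luciferase-reporter parasites were treated for a single generation at 37 C. Luminescence after adding detection reagent served as the growth measure.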
Pf growth 96h: Primary qHTS for delayed death inhibitors of the malarial parasite plastid, 96 hour incubation; P. falciparum luciferase reporter growth, 96 h; Potency, µM (titrated, usually from 28.7 µM), without a hit: top-dose activity change, negative = inhibition, usual class: inhibitors; 6.9% of 320,000 active; AID 504834, 2011; note: potency is the fitted concentration of half-maximal effect
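Erythrocytes infected with luciferase-expressing P. falciparum were dispensed at 2% hematocrit and 0.05% parasitemia (final), then incubated with compounds 96 hours at 37 C in 5% CO2. Luminescence after detection reagent addition reported growth.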
HCV inh: qHTS Assay for Inhibitors of Hepatitis C Virus (HCV); Huh7.5.1 HCVcc-Cre infection, luciferase reporter, 44 h; Potency, µM (titrated, usually from 41.8 µM), for the others: at the highest dose activity change, negative = inhibition, usual class: inhibitors; 3.4% of 340,000 active; note: potency is the fitted concentration of half-maximal effect
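Cells seeded at 1,000/well and cultured 4 h, then compounds added followed by HCVcc-Cre virus (~0.5 moi). After 44 h further culture, luciferase substrate was added, plates held 15 min at room temperature, and luminescence read for 15 sec.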
HCMV antiviral: qHTS Assay for inhibitors of the human cytomegalovirus (HCMV). HFF cells, HCMV-luciferase reporter, 72 h; hits give low values. activity change, negative = inhibition, % at 57.5 µM. 4.5% of 410,000 active; in the data active = activity change below about -60%; inconclusive = no clear call, values can overlap the other calls; inactive = above about -39%
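After 16 h attachment at 37C, HFF cells received test compound and HCMV-luciferase (1 PFU/cell); reporter luminescence read 72 h later, data normalized against buffer-only and known inhibitor Salinomycin.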
Active calls of the source: *; ? = inconclusive; . = not tested or not shown; ! = a repeat was not active; [ ] = another dose, or the depositor's remark. In the library only some 13% were active in any assay of this set; here they are far more common. Unless noted, calls come from the whole dose curve; as a rule, active = well fitted inhibition curve with a large enough effect; inconclusive = small, poorly fitted or top-dose-only effect, or another doubt; inactive = no such curve, though single readings can be large or run the other way. % is set by controls: 0 for no effect and ±100 for the full control effect.

SMILES	Pf growth 48h	Pf growth 96h	HCV inh	HCMV antiviral
COc1cccc(NC(=O)CN(C)C(=O)CCSc2ccc(C)cc2)c1	10µM*	-12%	4%	-6
COc1ccc(CN2C(=O)c3ccccc3C2C(=O)NCC2CCCO2)c(OC)c1 (configuration not stated)	-9%	4.7µM*	20%	43
CC(C)c1ccc(S(=O)(=O)N2CCN(C(=O)c3cc(-c4ccccc4)n[nH]3)CC2)cc1	?	16%	10%	-6
CC(C)n1cc(CN2CCN(CCc3ccccc3)C(CCO)C2)cn1 (configuration not stated)	16%	15µM*	3%	59
Cc1cc(/C=N/NC(N)=S)c(O)c(/C=N/NC(N)=S)c1	0.47µM*	12µM*	?	-12
CCCOc1ccc(-c2nc(N3CCN(CC)CC3)c3ccccc3n2)cc1	10µM*	12µM*	?	?
CC1Cc2ccccc2N1C(=O)c1ccc(N2CCCC2)c([N+](=O)[O-])c1 (configuration not stated)	?	?	13µM*	-39
O=C(COc1cccc2ccccc12)N1c2ccccc2CCc2ccccc21	10µM*	?	?	8
CCCCC(CC)C(=O)Nc1cc(C(=O)NCCC)ccc1N1CCC2(CC1)CC(c1ccccc1)=NO2 (configuration not stated)	-38%	1.5µM*	?	-16
CN1CCC(Oc2ccc(Sc3ccccc3)cc2)CC1	76%	32%	?	?
O=C(Nc1nc2ccccc2[nH]1)c1cccs1	374%	0.47µM*	5%	21
O=C(NCc1ccc2c(c1)OCO2)c1ccc2c(c1)N(Cc1ccccc1F)C(=O)c1ccccc1S2=O (configuration not stated)	.	.	.	23
COc1ccc(NC(=O)CCS(=O)(=O)c2cc3c4c(c2)CCN4C(=O)CC3)cc1OC	.	.	.	5
O=C(Cc1ccc(F)cc1)NCc1ccc2c(c1)CCN2C(=O)c1ccc(F)cc1	.	.	.	23
COc1ccc(C2C=C(c3ccccc3)Nc3nc(NS(=O)(=O)c4ccccc4)nn32)cc1 (configuration not stated)	.	.	.	-8
COc1cc(NC(=O)CCc2c(C)nc3cc(-c4ccccc4)nn3c2C)cc(OC)c1OC	.	.	.	-104*
CCS(=O)(=O)c1nc(S(=O)(=O)c2ccc(Cl)cc2)c(N2CCN(C)CC2)s1	?	-1%	16%	-77*
CCN(CC)CCCN(Cc1cc2cc(OC)ccc2[nH]c1=O)C(=O)Nc1ccccc1	9.3µM*	?	?	.
Cc1ccccc1CS(=O)(=O)c1ncc(Cl)c(C(=O)Nc2nnc(C(C)C)s2)n1	.	.	.	-99*
COc1cccc(-c2cccc(NC(=O)C3CCN(Cc4cnn(C)c4)CC3)c2)c1	?	?	-3%	11
OC(Cn1cncn1)c1ccc(Cl)cc1Cl (configuration not stated)	6%	11%	19%	20
Cc1cc2c(cc1C)-n1nnnc1C(N1CCN(c3ccccc3F)CC1)C(=O)N2 (configuration not stated)	.	.	.	16
CCc1c(C)nc(Nc2nc(C)c3ccc(OC)cc3n2)[nH]c1=O	.	7.4µM*	?	19
Cc1cc(Cl)ccc1OCC(=O)NC(=S)Nc1ccc(Cl)cn1	3%	?	15%	-1
COc1ccc(C2=NCCn3c2c2ccc(OC)cc2[n+]3[O-])cc1	.	.	.	32
SMILES	Pf growth 48h	Pf growth 96h	HCV inh	HCMV antiviral
CN(CCOc1cccc2ccccc12)Cc1ccccc1	-11%	4.1µM*	1%	10
Cc1cc(=O)nc2c3ccccc3n(CC(=O)Nc3ccccc3Br)n12	?	?	?	19
Nc1cc(S(=O)(=O)N2CCOCC2)ccc1Oc1cccc(Br)c1	5%	20%	5µM*	-77*
CCOC(=O)c1cc(-c2ccc(C)cc2)n(CCC(=O)Nc2cc(Cl)ccc2C)c1C	.	.	.	7
COc1ccc(OC)c(C(=O)CSc2nccc(-c3ccc(Br)cc3)n2)c1	12µM*	?	?	?
Cc1cccc(-c2noc(-c3ccccc3OCC(=O)Nc3ccccc3[N+](=O)[O-])n2)c1	.	.	.	6
CC(/C=N/NC(=O)NC1CCCCC1)=C\c1ccccc1	10µM*	-5%	15%	-26
COC(=O)c1ccc2c(=O)n(CCc3ccc(S(N)(=O)=O)cc3)c(SCC(=O)C(C)(C)C)nc2c1	.	.	.	-22
CC(C)CCn1nnnc1CN1CCN(C(c2ccccc2)c2ccccc2)CC1	6.6µM*	-44%	?	-37
Cn1c2ccccc2c2cc(/C=N/NC(=O)c3ccccc3F)ccc21	?	?	14µM*	-3
c1cc(CN2CCCCC2)cc(OCCCNc2nc3ccccc3s2)c1	13µM*	4.8µM*	?	-34
CCN(CC)c1ccc(S(=O)(=O)Nc2cc(Cl)ccc2Cl)cc1NC(=S)NC(=O)C1CCCC1	-10%	-27%	-26%	?
C=C(C(=O)c1ccccc1)C(NC(C)(C)C)c1ccccc1 (configuration not stated)	.	.	3.5µM*	-98*
COCC(O)CNc1ccccc1 (configuration not stated)	32%	13µM*	-3%	-4
Cc1cc(=O)n2ccccc2c1C#N	.	49%	8%	7
CC(C)(C)OC(=O)N/N=C/c1c[nH]c2ccccc12	2%	18%	0%	125
O=S1(=O)N[C@@H](Cc2ccccc2)COc2cc(N3CCOCC3)ccc21	.	.	.	10
COc1ccc(NC(=O)C2CCC(CNS(=O)(=O)c3cccs3)CC2)cc1 (configuration not stated)	4%	13µM*	0%	?
CCOC(=O)N1CCC(NC(=O)c2cc3c(-c4cccc(OC)c4)nn(C)c3s2)CC1	9.3µM*	.	?	-20
O=C(N/N=C/c1cn(-c2cccs2)nc1-c1ccccc1)c1ccccc1O	?	6.6µM*	?	-14
CCCCCNCc1ccc(OCc2ccc(Cl)nc2)c(OC)c1	?	?	1%	-2
Cc1ccc2[nH]c3c(=O)n(CC(=O)N4CCN(c5ccccc5F)CC4)ncc3c2c1	.	.	.	3
Cc1cc(C)c(S(=O)(=O)Cc2ccc(Cl)cc2)c(=O)[nH]1	10µM*	13%	12%	?
Cc1cccc(N2C(=O)c3ccccc3C2=O)n1	13%	32%	22%	1
COP(=O)(OC)c1nc(-c2ccccc2)oc1NCc1ccccc1	?	?	6%	-24
